Here are results for 29 molecules from ChEMBL document CHEMBL1157539, “Thousands of chemical starting points for antimalarial lead identification” (Nature, 2010).

What all share (assay type): functional
Experiment [1] relates to Plasmodium falciparum. Description: GSK_TCMDC: Inhibition of Plasmodium falciparum 3D7 in whole red blood cells, using parasite LDH activity as an index of growth. Test compounds present at 2uM.
Experiment [2] deals with Plasmodium falciparum. Kind of experiment: GSK_TCMDC: Inhibition of Plasmodium falciparum Dd2 in whole red blood cells, using parasite LDH activity as an index of growth. Test compounds present at 2uM.
In experiment [3] the test system is HepG2. Description: GSK_TCMDC: Percent inhibition of human HepG2 cell line. Test compounds present at 10uM.

One may read the Inhibition as the share of the control response that was lost under treatment. Low values mean little suppression, high ones strong suppression. Consider `O=C(NCCCN1CCC(Cc2ccccc2)CC1)c1cc2c(Cl)nc3ccccc3c2s1`, for which the Inhibition is given as 98% in experiment [1], 40% in experiment [2] and 22% in experiment [3].
For `CC(Cc1ccc(OCCN2CCN(c3cccc(C(F)(F)F)c3)CC2)cc1)NCC(O)c1cccc(C(F)(F)F)c1.Cl` (configuration not stated) the same measures were 97%, 91% and 11%.
In the same order, the values of `O=C(CCc1cccc(O)c1)NCC(NCCCNc1cc(=O)c2ccccc2[nH]1)c1cc(Br)cc(Br)c1` (configuration not stated) are 86%, 37% and 0%.
For `Cc1cccc2nc(-c3cccc(-c4ccc(NC(=O)Cc5ccc[n+]([O-])c5)cc4)c3)[nH]c12`, the Inhibition in experiment [1] stood at 99%; in experiment [2] it was 87%; in experiment [3] it was 11%.
In the case of `CCc1cn2c3c(cc(C(=O)N[C@@H](Cc4cccc(Cl)c4)[C@H](O)CNC4CCCCC4)cc13)N(C)S(=O)(=O)CC2.O=CO`, the Inhibition in experiment [1] was found to be 97%; in experiment [2], 98%; in experiment [3], 12%.
Consider `O=C(O)C(F)(F)F.O=C(O)Cc1ccc(-c2c[nH]c3ncc(-c4cccc5ncccc45)cc23)cc1`, for which the Inhibition was 95% in experiment [1], 0% in experiment [2] and 7% in experiment [3].
For the molecule `CC(=O)N(C)/N=C/[C@H](CCc1ccccc1)NC(=O)[C@H](CC(C)C)NC(=O)c1cccc(OCCN2CCOCC2)c1`, the Inhibition in experiment [1] worked out at 89%; in experiment [2], 65%; in experiment [3], 5%.
For `COc1ccc2nc3cc(Cl)ccc3c(N)c2c1.Cl` the same measures were 100%, 100% and 100%.
On to `CN1CCC(C(=O)N(Cc2ccc(-c3ccc(CNCCc4ccccc4)cn3)cc2)Cc2cccc(F)c2)CC1.O=C(O)C(F)(F)F`, for which the figures for the Inhibition in experiment [1], in experiment [2] and in experiment [3] were 90%, 80% and 30%, respectively.
Regarding `NC1=NC(c2ccccc2)(c2ccccc2)C(=O)N1CCCCc1ccccc1.O=CO`, the Inhibition was determined as 96% in experiment [1], 81% in experiment [2] and 14% in experiment [3].
`Clc1ccc(Cn2nc(Br)nc2Br)c(Cl)c1`: the figures for the Inhibition in experiment [1], in experiment [2] and in experiment [3] were 96%, 96% and 4%, respectively.
`Cc1cccc2nc(-c3ccc(-c4cccc(CN5CCN(CC6CCCN(C)C6)CC5)c4)s3)[nH]c12.O=C(O)C(F)(F)F` (configuration not stated): the Inhibition in experiment [1] is listed as 100%; in experiment [2], 99%; in experiment [3] it was 47%.
With `CN1CCCC1CCNc1ncc2c(-c3ccc(NC(=O)Nc4cc(C(F)(F)F)ccc4F)c(F)c3)nn(C)c2n1.O=C(O)C(F)(F)F` (configuration not stated), the Inhibition in experiment [1] was found to be 99%; in experiment [2], 90%; in experiment [3], 100%.
`Oc1cc(Nc2ccnc3cc(-c4ccc(CN5CCCCC5)o4)ccc23)c(Cl)cc1F`: the Inhibition in experiment [1] is reported as 100%; in experiment [2] it was 81%; in experiment [3] it was 30%.
On to `Cn1nc(-c2cccc(CN[C@@H]3CCc4ccc(O)cc43)c2)c2cnc(NCCCN3CCCC3)nc21`, for which the Inhibition was found to be 100% in experiment [1], 0% in experiment [2] and 9% in experiment [3].
Take `Cc1cc(-c2ccc3c(c2)CCN(CCC2CCC(NC(=O)/C=C/c4ccccc4F)CC2)CC3)on1.Cl` (configuration not stated): the Inhibition was 94% in experiment [1], 13% in experiment [2] and 26% in experiment [3].
As to `Cl.Ic1cc(CNC2CCCCC2)ccc1OCc1cccc(COc2ccc(CNC3CCCCC3)cc2I)c1`, the figures for the Inhibition in experiment [1], in experiment [2] and in experiment [3] were 93%, 34% and 0%, respectively.
For `Cc1cccc2nc(-c3ccc(-c4ccc(CN5CCOCC5)cc4)cc3)[nH]c12.O=C(O)C(F)(F)F`, the Inhibition is on record as 92% in experiment [1], 86% in experiment [2] and 29% in experiment [3].
In the case of `Oc1ccc(-c2nc3c4cc(I)ccc4c4ccc(I)cc4c3[nH]2)cc1`, the Inhibition in experiment [1] is on record as 98%; in experiment [2], 51%; in experiment [3], 0%.
Turning to `O=C(NCc1ccccc1)NC(CCCN1CCC(Oc2cccc(Cl)c2)CC1)c1ccc(Cl)c(Cl)c1` (configuration not stated), the Inhibition in experiment [1] is 81%; in experiment [2], 57%; in experiment [3], 15%.
As to `CC(C)(C)c1ccc(/C=C/C(=O)NCCCCCN2CCC(c3c[nH]c4ccccc34)CC2)cc1`, the Inhibition in experiment [1] turned out to be 91%; in experiment [2] it was 12%; in experiment [3] it was 70%.
Take `CC1N=C(N)N=C(N)N1OCc1cccc2ccccc12` (configuration not stated): the Inhibition in experiment [1] came to 93%; in experiment [2], 4%; in experiment [3] it was 66%.
`O=C(/C=C/c1ccc(Cl)c(Cl)c1)NCCCCCCN1CCCN(C(=O)Nc2ccc(C(F)(F)F)cc2)CC1`: the Inhibition in experiment [1] turned out to be 100%; in experiment [2], 25%; in experiment [3], 47%.
For the molecule `COc1cccc(-c2ccc3c(-c4cccc(NC(C)=O)c4)cnc(N)c3c2)c1.O=CO`, the Inhibition in experiment [1] was 99%; in experiment [2] it was 83%; in experiment [3], 71%.
For the molecule `N#Cc1cccc(NC(=O)Nc2cccc(-c3ccc(-c4nc5cc(C(F)(F)F)ccc5[nH]4)cc3)c2)c1`, the Inhibition in experiment [1] was 100%; in experiment [2] it was 99%; in experiment [3], 54%.
For `O=C(Nc1cccc(C(F)(F)F)c1)Nc1ccc(F)c([N+](=O)[O-])c1` the same measures were 100%, 100% and 43%.
As for `CC(C)NCc1ccc(-c2ccc(-c3nc4cc(C(F)(F)F)ccc4[nH]3)cc2)cc1.O=C(O)C(F)(F)F`, the Inhibition in experiment [1] turned out to be 100%; in experiment [2] it was 98%; in experiment [3], 16%.
`COc1ccc2nccc(N3CCN(CCNCc4ccc5c(n4)NC(=O)CO5)CC3)c2c1.Cl`: the values for the Inhibition in experiment [1], in experiment [2] and in experiment [3] were 92%, 5% and 18%, respectively.
Turning to `CCc1c(C)nc(-n2nc(C)cc2NC(=O)c2ccc(OC)cc2OC)[nH]c1=O`, the Inhibition in experiment [1] was 96%; in experiment [2], 57%; in experiment [3], 42%.
